Source: PubChem BioAssay (Tox21)
Results filed as inconclusive are left out. Calls of active or inactive are those of the source. Unless noted, calls come from the whole dose curve; as a rule, active = well fitted curve in the direction sought with a large enough effect in the repeat runs; inconclusive = weak or mixed curves; inactive = no such curve, though single readings can be large; an effect the other way counts as inactive or inconclusive.

Tests used:
[1] = qHTS RealTime-Glo MT Cell Viability Assay in HEK293 cells - 0 hour (AID 1224880); details: RealTime-Glo luminescence; series mostly up to 76.8 µM; note: top concentration of the series differs between compounds; nearly all actives have a fitted effect of over 45% in size
Method in brief: (§1)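 Kinetic, non-lysing viability readout. Seed HEK293 (600/well) with reagent, incubate 5 h at 37 C/5% CO2, pin 23 nL compound in DMSO, incubate at 37 C, read luminescence at 0, 8, 16, 24, 32, 40 h.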

[2] = A CellTox Green Cytotoxicity Assay to monitor cytotoxicity in HEK293 cells - 32 hour (AID 1224881); details: CellTox Green fluorescence; series mostly up to 76.8 µM; note: nearly all actives have a fitted effect of over 40% in size
Method in brief: (§2)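 Real-time, in one plate: 600 HEK293 cells/well with dead-cell DNA dye, pinned compound after 5 h, 37 C incubation over 40 h; viable cells give no appreciable fluorescence.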

[3] = A CellTox Green Cytotoxicity Assay to monitor cytotoxicity in HepG2 cells - 0 hour (AID 1224882); details: CellTox Green fluorescence; series mostly up to 76.8 µM; note: nearly all actives have a fitted effect of over 35% in size
Method in brief: (§3)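 Cytotoxicity was tracked as dead-cell DNA fluorescence in HepG2 cells treated with test compounds at 37 C; each time-point value comes from one kinetic series spanning 0, 8, 16, 24, 32 and 40 h.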

[4] = A CellTox Green Cytotoxicity Assay to monitor cytotoxicity in HepG2 cells - 32 hour (AID 1224883); details: CellTox Green fluorescence; series mostly up to 76.8 µM; note: nearly all actives have a fitted effect of over 50% in size
Method in brief: as §3

[5] = A CellTox Green Cytotoxicity Assay to monitor cytotoxicity in HEK293 cells - 8 hour (AID 1224884); details: CellTox Green fluorescence; series mostly up to 76.8 µM; note: nearly all actives have a fitted effect of over 35% in size
Method in brief: as §2

[6] = qHTS RealTime-Glo MT Cell Viability Assay in HepG2 cells - 16 hour (AID 1224885); details: RealTime-Glo luminescence; series mostly up to 76.8 µM; note: nearly all actives have a fitted effect of over 50% in size
Method in brief: (§4)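 Cells + NanoLuc/prosubstrate dispensed (600 cells/well) → 5 h at 37 C/5% CO2 → compounds in DMSO transferred → 40 h incubation at 37 C, luminescence read at 0, 8, 16, 24, 32, 40 h.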

[7] = qHTS RealTime-Glo MT Cell Viability Assay in HEK293 cells - 24 hour (AID 1224886); details: RealTime-Glo luminescence; series mostly up to 76.8 µM; note: nearly all actives have a fitted effect of over 50% in size; note: potency is the fitted concentration of half-maximal effect
Method in brief: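 Tox21 10K qHTS, HEK293, 600 cells/well, RealTime-Glo reagent co-dispensed with cells; 5 h preincubation, compound by pintool, 37 C, luminescence at 0–40 h.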

[8] = qHTS RealTime-Glo MT Cell Viability Assay in HEK293 cells - 8 hour (AID 1224887); details: RealTime-Glo luminescence; series mostly up to 76.8 µM; note: nearly all actives have a fitted effect of over 50% in size; note: potency is the fitted concentration of half-maximal effect
Method in brief: as §1

[9] = A CellTox Green Cytotoxicity Assay to monitor cytotoxicity in HEK293 cells - 16 hour (AID 1224888); details: CellTox Green fluorescence, hits give high values; series mostly up to 76.8 µM; note: nearly all actives have a fitted effect of over 35% in size
Method in brief: as §2

[10] = qHTS RealTime-Glo MT Cell Viability Assay in HepG2 cells - 0 hour (AID 1224889); details: RealTime-Glo luminescence; series mostly up to 76.8 µM; note: nearly all actives have a fitted effect of over 50% in size
Method in brief: as §4

[11] = A CellTox Green Cytotoxicity Assay to monitor cytotoxicity in HepG2 cells - 8 hour (AID 1224890); details: CellTox Green fluorescence; series mostly up to 76.8 µM; note: nearly all actives have a fitted effect of over 45% in size
Method in brief: as §3

[12] = qHTS assay to identify small molecule antagonists of the estrogen receptor alpha (ER-alpha) signaling pathway using the BG1 cell line in the presence of 0.1 nM 17-beta-estradiol - cell viability counter screen (AID 1259241); details: VM7Luc4E2 (BG1) viability, CellTiter-Fluor protease, 22 h, 0.1 nM estradiol agonist added; series mostly up to 92.4 µM; note: nearly all actives have a fitted effect of over 40% in size
Method in brief: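 The cell line endogenously expresses full-length ER-alpha and carries four EREs driving luciferase. Cells are cultured 5 days hormone-free, treated 22 hr with compounds and 0.1 nM estradiol, then viability is read by fluorescence.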

[13] = qHTS assay to identify small molecule antagonists of the androgen receptor (AR) signaling pathway using the MDA cell line in the presence of 0.5 nM R1881 - cell viability counter screen (AID 1259242); details: MDA-kb2 viability, CellTiter-Fluor protease fluorescence, 16 h; series mostly up to 92.4 µM; note: nearly all actives have a fitted effect of over 45% in size
Method in brief: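 Cells seeded at 3,000/well and allowed 5 hr at 37C, 0% CO2 before compound transfer and R1881 (0.5 nM final) addition; 16 hr later, live-cell protease fluorescence indicated cytotoxicity.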

[14] = biological target: Androgen receptor (Homo sapiens) (UniProt P10275); assay: qHTS assay to identify small molecule antagonists of the androgen receptor (AR) signaling pathway using the MDA cell line in the presence of 0.5 nM R1881 (AID 1259243); details: MDA-kb2 MMTV-luciferase, R1881 0.5 nM, 16 h; series mostly up to 92.4 µM; note: nearly all actives have a fitted effect of over 50% in size; note: potency is the fitted concentration of half-maximal effect
Method in brief: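 Luminescence from an AR/GR-responsive MMTV-luciferase construct in MDA-kb2 breast carcinoma cells, read 30 min after ONE-Glo, following 16 hr co-treatment with compounds and 0.5 nM R1881.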

[15] = biological target: Estrogen receptor (Homo sapiens) (UniProt P03372); assay: qHTS assay to identify small molecule antagonists of the estrogen receptor alpha (ER-alpha) signaling pathway using the BG1 cell line in the presence of 0.1 nM 17-beta-estradiol (AID 1259244); details: VM7Luc4E2 (BG1) ERE-luciferase, antagonist mode, 0.1 nM E2, 22 h; series mostly up to 92.4 µM; note: nearly all actives have a fitted effect of over 50% in size; note: potency is the fitted concentration of half-maximal effect
Method in brief: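 Luciferase signal from VM7Luc4E2 ERE-reporter cells, co-dosed with test compound and 0.1 nM final 17beta-estradiol for 22 h, read with ONE-Glo.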

[16] = qHTS assay to identify small molecule HDAC inhibitors (AID 1259364); details: HCT-116 HDAC-Glo I/II luminescence, 2 h; series mostly up to 92.4 µM;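 note: wild-type HCT-116 cells with endogenous class I/II HDAC activity; top concentration of the series differs between compounds; nearly all actives have a fitted effect of over 45% in size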
Method in brief: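 HCT-116 wt cells, 1,500/well, overnight attach. Compounds (DMSO) 2 h, 37 °C. HDAC-Glo I/II, 30 min RT. Luminescence.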

[17] = qHTS assay to identify small molecule HDAC inhibitors - cell viability counter screen (AID 1259365); details: HCT-116 viability, CellTiter-Glo ATP luminescence, 2 h; series mostly up to 92.4 µM; note: nearly all actives have a fitted effect of over 50% in size
Method in brief: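 Viability readout: CellTiter-Glo luminescence. Wild-type HCT-116 cells, 2hr compound treatment following overnight attachment at 37 C.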

[18] = qHTS assay to identify small molecule agonists of the sonic hedgehog signaling (Shh) pathway - cell viability counter screen (AID 1259366); details: NIH/3T3 Gli1-Luc viability, CellTiter-Fluor, 24 h; series mostly up to 92.4 µM; note: nearly all actives have a fitted effect of over 50% in size
Method in brief: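 Viability measured fluorometrically (CellTiter-Fluor, 1hr, 37C) in 3T3 Gli1-Luc reporter cells after 23hr compound exposure within a 24hr incubation at 37C/5% CO2.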

[19] = qHTS assay to identify small molecule antagonists of the sonic hedgehog signaling (Shh) pathway - cell viability counter screen (AID 1259367); details: NIH/3T3 Gli1-Luc viability, CellTiter-Fluor, 24 h; series mostly up to 92.4 µM; note: nearly all actives have a fitted effect of over 55% in size
Method in brief: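 Tox21 library chemicals were tested on a Gli1-Luc NIH/3T3 clone (2,000 cells/well) stimulated by conditioned medium; viability was quantified as fluorescence from CellTiter-Fluor reagent added at 23 hr.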

[20] = qHTS assay to identify small molecule phospholipidosis (PLD) inducers (AID 1259344; active = well fitted curve in the direction sought with a large enough effect; an effect the other way counts as inactive or inconclusive); details: HepG2 phospholipidosis, LipidTOX Red imaging, 24 h; series mostly up to 38.3 µM
Method in brief: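 Image-based: LipidTOX Red pit count/intensity per well and per cell; HepG2, 24 h compound at 37 C, PFA fixation, Hoechst counterstain.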

Measured: Potency

Chain of Estrogen receptor (Homo sapiens) (P03372 whole entry, looked up): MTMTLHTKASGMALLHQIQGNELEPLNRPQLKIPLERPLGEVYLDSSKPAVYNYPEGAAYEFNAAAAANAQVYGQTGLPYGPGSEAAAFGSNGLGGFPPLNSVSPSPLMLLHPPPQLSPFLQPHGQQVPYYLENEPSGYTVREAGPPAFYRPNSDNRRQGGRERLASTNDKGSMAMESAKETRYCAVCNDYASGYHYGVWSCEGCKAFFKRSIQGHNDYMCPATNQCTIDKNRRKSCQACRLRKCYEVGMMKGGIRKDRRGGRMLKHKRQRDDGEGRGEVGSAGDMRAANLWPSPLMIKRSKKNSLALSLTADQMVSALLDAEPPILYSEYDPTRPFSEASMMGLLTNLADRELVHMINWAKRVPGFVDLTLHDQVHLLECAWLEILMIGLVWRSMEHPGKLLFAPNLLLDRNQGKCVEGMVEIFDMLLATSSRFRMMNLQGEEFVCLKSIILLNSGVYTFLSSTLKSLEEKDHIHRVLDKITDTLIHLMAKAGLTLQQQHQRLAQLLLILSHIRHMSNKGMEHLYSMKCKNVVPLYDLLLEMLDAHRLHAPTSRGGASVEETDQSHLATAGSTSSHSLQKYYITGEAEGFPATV
Chain of Androgen receptor (Homo sapiens) (P10275 whole entry, looked up): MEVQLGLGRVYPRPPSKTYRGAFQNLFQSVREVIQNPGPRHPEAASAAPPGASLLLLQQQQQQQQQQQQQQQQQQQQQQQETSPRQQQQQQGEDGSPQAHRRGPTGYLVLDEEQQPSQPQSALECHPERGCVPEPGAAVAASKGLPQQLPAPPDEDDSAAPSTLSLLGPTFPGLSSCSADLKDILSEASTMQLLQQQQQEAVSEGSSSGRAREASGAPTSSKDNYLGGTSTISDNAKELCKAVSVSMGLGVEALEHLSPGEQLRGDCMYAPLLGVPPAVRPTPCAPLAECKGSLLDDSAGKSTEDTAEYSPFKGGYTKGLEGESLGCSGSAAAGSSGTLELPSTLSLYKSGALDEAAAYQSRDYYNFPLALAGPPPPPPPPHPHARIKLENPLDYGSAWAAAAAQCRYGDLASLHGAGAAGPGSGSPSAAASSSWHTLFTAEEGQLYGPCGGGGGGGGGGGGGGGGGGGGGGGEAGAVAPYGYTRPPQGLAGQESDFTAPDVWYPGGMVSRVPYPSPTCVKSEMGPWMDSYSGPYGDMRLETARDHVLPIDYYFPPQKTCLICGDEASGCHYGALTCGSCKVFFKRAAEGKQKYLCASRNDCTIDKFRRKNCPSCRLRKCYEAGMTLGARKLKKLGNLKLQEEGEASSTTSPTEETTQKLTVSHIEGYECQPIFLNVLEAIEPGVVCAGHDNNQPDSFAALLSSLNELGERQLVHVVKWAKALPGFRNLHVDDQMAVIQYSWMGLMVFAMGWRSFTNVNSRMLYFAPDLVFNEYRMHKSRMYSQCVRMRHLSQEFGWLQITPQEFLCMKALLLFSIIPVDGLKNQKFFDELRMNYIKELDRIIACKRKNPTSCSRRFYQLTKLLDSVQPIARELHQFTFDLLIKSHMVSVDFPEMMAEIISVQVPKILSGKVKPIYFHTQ

O=C(Nc1ccc(Cl)c(Cl)c1)C1CC1
active: [7] 9.52 µM | [8] 19 µM | [14] 5.96 µM | [15] 26.6 µM
not listed: [20]
inactive: all other assays above

CCCC(=O)C(C)=O
not listed: [14] | [20]
inactive: all other assays above

CC(C)N(c1ccccc1)C(C)C
not listed: [14] | [20]
inactive: all other assays above

CNC(=O)[C@H]1O[C@@H](n2cnc3c(NCc4cc(Cl)ccc4OCc4cc(C)no4)ncnc32)[C@H](O)[C@@H]1N
not listed: [17] | [20]
inactive: all other assays above

CC(C)C(=O)OCc1cccc(OC(=O)[C@@H]2N3C(=O)[C@@H](NC(=O)Cc4ccccc4)[C@H]3SC2(C)C)c1
not listed: [17] | [20]
inactive: all other assays above

COC(=O)[C@@H]1[C@H]2C[C@H]3c4[nH]c5ccccc5c4CCN3C[C@@H]2CC[C@@H]1O
not listed: [14] | [17]
inactive: all other assays above

CCCCCCCCCC(C)=O
not listed: [20]
inactive: all other assays above

CC(C)(C)c1n[nH]c(=S)n(N)c1=O
not listed: [14] | [20]
inactive: all other assays above

CN1C(C)(C)CCCC1(C)C
not listed: [14]
inactive: all other assays above

O=C(OCc1ccccc1)C(=O)OCc1ccccc1
not listed: [20]
inactive: all other assays above

O=C1O[C@@H]2[C@@H](O)[C@H](O)O[C@@H]2[C@H]1O
not listed: [14] | [20]
inactive: all other assays above

CC(=O)OC(C)OC(=O)C(C)c1ccc(-c2ccccc2)c(F)c1 (stereo unspecified)
not listed: [20]
inactive: all other assays above

CCCC/C=C/C=C\C=O
not listed: [17] | [20]
inactive: all other assays above

CCCN1C[C@H](CSC)C[C@@H]2c3cccc4[nH]cc(c34)C[C@H]21
not listed: [14] | [16]
inactive: all other assays above

Oc1ccccc1-c1nnco1
not listed: [20]
inactive: all other assays above
